Results taken from PubChem BioAssay AID1851 (National Center for Advancing Translational Sciences (NCATS), 2009).
“And” between values parts separate entries of the source, which are not always exact repeats. Equal values may be shown once. About 5,100 (32%) of roughly 16,000 compounds were called active. Roughly 25% stayed inconclusive and do not appear here. Calls come from the whole dose curve; as a rule, active = well fitted curve in the direction sought with a large enough effect; inconclusive = small, poorly fitted or top-dose-only effect, or effect the other way; inactive = no such curve, though single readings can be large or run the other way. The list shows a part of the results.

molecular target: Cytochrome P450 3A4 (Homo sapiens) (UniProt P08684); assay: Cytochrome panel assay with activity outcomes; conditions: recombinant CYP, pro-luciferin dealkylation, luminescence, p450-cyp3a4; series mostly up to 57.1 µM
Sequence (P08684 whole entry, looked up): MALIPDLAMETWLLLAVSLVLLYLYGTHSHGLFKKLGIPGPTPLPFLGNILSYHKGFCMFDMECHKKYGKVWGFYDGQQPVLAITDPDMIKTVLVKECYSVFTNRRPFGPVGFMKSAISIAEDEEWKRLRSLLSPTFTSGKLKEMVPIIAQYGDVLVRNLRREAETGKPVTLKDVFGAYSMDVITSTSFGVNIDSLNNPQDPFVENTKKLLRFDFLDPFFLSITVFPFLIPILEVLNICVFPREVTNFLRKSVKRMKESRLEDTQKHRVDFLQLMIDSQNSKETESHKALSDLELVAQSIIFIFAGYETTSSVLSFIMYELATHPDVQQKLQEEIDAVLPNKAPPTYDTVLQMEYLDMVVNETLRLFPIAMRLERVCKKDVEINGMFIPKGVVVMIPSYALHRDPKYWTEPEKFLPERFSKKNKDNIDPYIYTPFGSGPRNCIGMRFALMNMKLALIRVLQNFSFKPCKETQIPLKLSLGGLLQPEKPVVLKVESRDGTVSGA
% is set by controls: 0 for no effect and ±100 for the full control effect.

SMILES | activity, negative = inhibition | AC50
CCCCc1ccc(C(=O)O)nc1 | inactive | 
COC(=O)[C@@H](N)CCCN=C(N)N[N+](=O)[O-] | inactive | 
C[C@@H]1[C@@H]2Cc3ccc(O)cc3[C@@]1(C)CCN2CC1CC1 | inactive | 
N[C@H](Cc1o[nH]c(=O)c1Cl)C(=O)O | inactive | 
OC(c1ccccc1)(c1ccccc1)C1CCNCC1 | inactive | 
O=[N+]([O-])c1ccc(N2CCNCC2)cc1NC1CC1 | 1.13% [at 2.29 µM] (inactive) | 
COC(=O)C1(C)C=C2C(=C(C)C(=O)C2C)CN1 (stereo not drawn) | inactive | 
C[C@@H]1OC=C2[C@@H](O)[C@H]3O[C@H]3C(=O)[C@@]23[C@H]1[C@H]1C2=C([C@@H](O)[C@H]4O[C@@H]4C2=O)[C@@H]3O[C@@H]1C | -18.6% [at 11.4 µM] (inactive) | 
C=C1[C@@H]2CC[C@H]3[C@@]4(C)C[C@@H](O[C@@H]5O[C@H](CO)[C@H](OS(=O)(=O)O)[C@@H](OS(=O)(=O)O)[C@@H]5OC(=O)CC(C)C)C[C@@H](C(=O)O)[C@H]4CC[C@@]3(C2)[C@H]1O | inactive | 
CCNC(=O)O/N=C(\C)c1sc(-c2ccccc2)nc1C | inactive | 
CO[C@H]1[C@H](O)[C@H](O[C@@H]2[C@H](Oc3cccc4c(O)c5c(=O)oc6ccc(C)c7c(=O)oc(c34)c5c67)O[C@@H](C)[C@H](O)[C@H]2O)O[C@@H](C)[C@@H]1O | -7.43% [at 11.4 µM] (inactive) | 
CCN1C[C@]2(C)CC[C@@H](O)[C@]34[C@@H]5CC6[C@@H](OC)C[C@@](O)([C@H]5[C@@H]6O)[C@@H](C[C@@H]23)[C@H]14 | inactive | 
Cn1c(=O)c2[nH]cnc2n(C)c1=O | inactive | 
CCCCc1nc2ccccc2c(=O)n1-c1ccc(Cl)cc1[N+](=O)[O-] | inactive | 
c1ccc2c(c1)OC[C@@H](C1=NCCN1)O2 | inactive | 
COc1ccccc1N1CCNCC1 | inactive | 
CC1=C(C)[N+](=O)C2(O)CCCCC2(C)N1[O-] (stereo not drawn) | inactive | 
CCC(=O)O[C@@](Cc1ccccc1)(c1ccccc1)[C@@H](C)CN(C)C |  | 5.01 µM (active)
CC[C@H](C(=O)[C@H](C)[C@H](O)[C@H](C)CCc1ccc(C)c(O)c1C(=O)O)[C@H]1O[C@](CC)([C@@H]2CC[C@@](O)(CC)[C@H](C)O2)C[C@H]1C |  | 7.94 µM (active)
CCCCCCC[n+]1ccc(-c2cc[n+](CCCCCCC)cc2)cc1 | inactive | 
COC(=O)[C@@]1(Cc2ccc(F)cc2)[C@H]2c3cc(C(=O)N(C)C)[nH]c3C[C@H]2CN1C(=O)c1ccccc1 |  | 0.631 µM (active)
c1ccc(N2CCC3(CCNCC3)CC2)cc1 | inactive | 

SMILES | activity, negative = inhibition | AC50
CP(=O)(O)CCCN | inactive | 
CC1=NN(c2ccccc2)C(=O)[C@@H]1N=Nc1ccc([As](=O)(O)O)c(O)c1 | -5.79% [at 11.4 µM] (inactive) | 
CCCc1cc2c(n1CCO)C(C)C1CN(C(=O)c3ccccc3)C(C)(C(=O)OC)C21 (stereo not drawn) |  | 10 µM (active)
Clc1cc(I)cc(Cl)c1NC1=NCCN1 | inactive | 
CN1CCN(C(=O)O[C@@H]2c3nccnc3C(=O)N2c2ccc(Cl)cn2)CC1 | inactive | 
CCCN1CCO[C@@H]2c3cc(O)ccc3OC[C@H]21 | inactive | 
Fc1ccccc1CCNCc1cccc(Cl)c1Cl |  | 0.631 µM (active)
CN1C2C=C3C(C#N)=C(N)C(C#N)(C#N)[C@H](c4c(F)cccc4F)[C@H]3C1CC2 (stereo partly drawn) |  | 4.47 µM (active)
CCN1CCN(Cc2cc(OC)c(OC)cc2[N+](=O)[O-])CC1 | inactive | 
O=C(C[n+]1ccc2ccccc2c1)c1ccc2ccc3ccccc3c2c1 | -29.1% [at 11.4 µM] (inactive) | 
Cc1ccc(S(=O)(=O)NCC2CCC(C(=O)N3CCC4(CC3)OCCO4)CC2)cc1 (stereo not drawn) |  | 15.8 µM (active)
CC(=O)NBr | inactive | 
CCC1(CCSC(=N)N)C(=O)NC(=O)NC1=O | -21.7% [at 11.4 µM] (inactive) | 
COc1cc(CCN)ccc1O | inactive | 
O=C(O)[C@@H](O)[C@@H](O)[C@@H]1[O][Sb][O][C@@H]1CO | -1.25% [at 11.4 µM] (inactive) | 
c1csc(CN2CC[C@@]3(CCCNC3)C2)n1 | inactive | 
C[C@@]12CC[C@@H]3c4ccc(O)cc4CC[C@H]3[C@H]1CC[C@H]2O | inactive | 
CCCCn1c(N)c(C(=O)NCc2cccs2)c2nc3ccccc3nc21 | -29.4% [at 2.29 µM] (inactive) | 
Cn1cnc(CCN)c1 | inactive | 
CO[C@@H]([CH2][Hg])CN1C(=O)c2ccccc2S1(=O)=O.Cn1c(=O)c2nc[nH]c2n(C)c1=O | 2.75% [at 11.4 µM] (inactive) | 
c1ccc(N2CC3(CCNCC3)C2)cc1 | inactive | 
CN1C2CCC1CC(OC(=O)c1ccc(Cl)cc1)C2 (stereo not drawn) | inactive | 

SMILES | activity, negative = inhibition | AC50
CC(O)(CS(=O)(=O)c1cccc(C(F)(F)F)c1)C(=O)Nc1ccc(C(F)(F)F)cc1 (stereo not drawn) |  | 1.41 µM (active)
CC(C)NP(=O)(NC(C)C)OP(=O)(NC(C)C)NC(C)C | inactive | 
CCCCCCCCCC[Si](C)(C)CCC(=O)N[C@@H](Cc1ccc(C)cc1)c1ccccc1 | inactive | 
COc1ccc(C(=O)OC2C[C@H]3CC[C@@H](C2)N3C)cc1OC (stereo partly drawn) | inactive | 
NC(=NCc1ccc(Cl)cc1)SCCCc1cnc[nH]1 |  | 1.58 µM (active)
CCN1CCN(S(=O)(=O)c2ccc(Cl)nc2)CC1 | inactive | 
C[C@]1(O)CC[C@H]2[C@@H]3[C@@H](O)CC4=CC(=O)CC[C@@]4(C)[C@H]3CC[C@]21C | -2.12% [at 11.4 µM] (inactive) | 
O=C(Nc1ccc(C(F)(F)F)cc1)c1cccn(Cc2ccc3c(c2)OC(F)(F)O3)c1=O | inactive | 
c1ccc(CN2CCCC3(CCNCC3)C2)cc1 | inactive | 
CC(C)[C@@H](C)/C=C\[C@@H](C)[C@@H]1CC[C@H]2C3=CC=C4C[C@@H](O)CC[C@]4(C)[C@H]3CC[C@]21C | 10.4% [at 11.4 µM] (inactive) | 
O=C1C=CC(=O)c2c1ccc1c2ccc2ccccc21 | -24.8% [at 25.6 µM] (inactive) | 
COc1ccc(C[C@@H]2NC[C@H](O)[C@@H]2OC(C)=O)cc1 | inactive | 
CN1[C@@H](CC(=O)c2ccccc2)CCC[C@@H]1C[C@@H](O)c1ccccc1 | inactive | 
CCCN(CCC)[C@@H]1CCc2cccc(O)c2C1 | inactive | 
c1cc(C2N3CCCN2CC3)ccn1 (stereo not drawn) | -11.6% [at 11.4 µM] (inactive) | 
c1ccc2c(c1)Sc1ccccc1N2C[C@H]1CN2CCC1CC2 | -6.51% [at 11.4 µM] (inactive) | 
N#C/C(=C\c1ccc(O)c(O)c1)C(N)=S |  | 12.6 µM (active) and 15.8 µM (active)
C=C(C)[C@H]1CN[C@H](C(=O)O)[C@@H]1CC(=O)O | inactive | 
C[C@H]1[C@H](NC(=O)/C(=N/OC(C)(C)C(=O)O)c2csc(N)n2)C(=O)N1S(=O)(=O)O (stereo in doubt) | 1.53% [at 25.6 µM] (inactive) | 
COc1cc(C(=O)OC2C[C@H]3CC[C@@H](C2)N3C)ccc1O (stereo partly drawn) | inactive | 
CC(C)=C[C@H]1[C@@H](C(=O)OCc2cc3c(cc2Cl)OCO3)C1(C)C |  | 0.316 µM (active)
c1csc(CN2CCCC3(CCNCC3)C2)n1 | inactive | 

SMILES | activity, negative = inhibition | AC50
CCC(CC)C(=O)NC1CCSC1=O (stereo not drawn) | inactive | 
Cc1ccc(N(C)C(=O)Oc2cccc3ccc(C)nc23)cc1 |  | 15.8 µM (active)
O=C(O)[C@@H]1C[C@H]1[C@@H](NP(=O)(c1ccccc1)c1ccccc1)c1ccccc1 | inactive | 
O=C(O)[C@@H]1[C@H](C(=O)O)[C@]2(Cl)C(Cl)=C(Cl)[C@@]1(Cl)C2(Cl)Cl | -9.54% [at 11.4 µM] (inactive) | 
O=C(CN1CCCCC1)Nc1ccc(Br)cc1C(=O)c1ccccc1Cl | -0.765% [at 2.29 µM] (inactive) | 
CC(C)(C)NC[C@@H](O)COc1cccc2[nH]c(C#N)cc12 |  | 25.1 µM (active)
COc1cc2c(cc1O)C[C@@H]1c3c(cc(O)c(OC)c3-2)CCN1C | -12.7% [at 11.4 µM] (inactive) | 
NCCc1c[nH]c2ccc(C(N)=O)cc12 | inactive | 
NS(=O)(=O)c1ccc(-c2ccc([As](=O)(O)O)cc2)cc1 | -4.52% [at 11.4 µM] (inactive) | 
COC1=C(C)C(=O)c2c(c(COC(N)=O)c3n2C[C@@H]2[C@@H]3N2C)C1=O (stereo partly drawn) | -20.6% [at 11.4 µM] (inactive) | 
CN(C)C=C1C(=O)N(C2CCCCC2)C(=O)N(C2CCCCC2)C1=O | inactive | 
CCN1C[C@]2(C)CC[C@H](O)[C@@]34[C@@H]5CC6[C@@H](OC)C[C@@](O)([C@@H]5[C@@H]6O)[C@H](C[C@@H]23)[C@H]14 | inactive | 
C/C=C(\C)C(=O)O[C@@H]1C(C)=C2[C@H]([C@@H]1OC(=O)CCCCCCC)[C@@](C)(OC(C)=O)C[C@@H](OC(=O)CCC)[C@@]1(O)[C@H]2OC(=O)[C@]1(C)O |  | 3.98 µM (active)
CN1[C@@H]2CC[C@H]1CC(O)C2 (stereo partly drawn) | 0.0981% [at 25.6 µM] (inactive) | 
OC(c1ccccc1)(c1ccccc1)C1CCCN1 (stereo not drawn) | -2.76% [at 2.29 µM] (inactive) | 
NC(N)=NS(=O)(=O)c1ccc(N)cc1 | inactive | 
C[C@H](c1ccccc1)N1CCN([C@@H](C)c2ccccc2)CC1 | -13.4% [at 11.4 µM] (inactive) | 
Oc1ccc([C@H](O)[C@@H]2CCCCN2)cc1O | -7.28% [at 11.4 µM] (inactive) | 
N[C@@H](CCCCP(=O)(O)O)C(=O)O | inactive | 
C[N+]1([O-])[C@@H]2CC(OC(=O)[C@@H](CO)c3ccccc3)C[C@@H]1[C@H]1O[C@H]12 (stereo partly drawn) | inactive | 
CNC(=O)OCC[N+](C)(C)C | inactive | 
CC(=O)O[C@H]1C[C@@H](O[C@@H]2[C@H](C)O[C@H](O[C@@H]3[C@H](C)O[C@H](O[C@@H]4CC[C@@]5(C)[C@@H](CC[C@]6(C)[C@]5(C)C[C@H](O)[C@]5(C)[C@@H](C7=CC(=O)OC7)CC[C@@]56O)C4)C[C@@H]3O)C[C@@H]2O)O[C@@H](C)[C@H]1O[C@H]1O[C@@H](CO)[C@@H](O)[C@@H](O)[C@@H]1O | inactive | 
